PI5P4Ka inh – qHTS for Inhibitors of phosphatidylinositol 5-phosphate 4-kinase (PI5P4K); Phosphatidylinositol 5-phosphate 4-kinase type-2 alpha (Homo sapiens), P48426; PI5P4Kalpha enzyme, ADP-Glo luminescence, 60 min; hits give low values; 330,000 tested, 1.2% active; AID 652105, 2013; max response, %; active = max response of -50% or lower; inconclusive = between -30% and -50%; inactive = -30% or higher; note: value at the top dose of about 77 µM; % is set by controls: 0 for no effect and ±100 for the full control effect
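Single end-point luminescence (ADP-Glo) quantified ADP from PI5P4Kalpha turnover; ATP 5 microM final, 1 h at RT, 0.1% CHAPS and 0.28 mM EGTA in HEPES pH 7.4.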
VDR inhibitor – Inhibitors of the vitamin D receptor (VDR): qHTS; Vitamin D3 receptor (Homo sapiens), P11473; VDR-SRC2-3 peptide fluorescence polarization, 2 h; Potency, µM, for inactives: max response, negative = inhibition, most hits filed as inhibitors; 400,000 tested, 0.93% active; AID 504847, 2011; note: potency is the fitted concentration of half-maximal effect; % is set by controls: 0 for no effect and ±100 for the full control effect
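The screen uses fluorescence polarization to detect compounds that interfere with recruitment of the SRC2-3 coactivator peptide to VDR; plates are read after 2 h at room temperature.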
Rango release inh – qHTS Assay for Inhibitors of RanGTP induced Rango (Ran-regulated importin-beta cargo) - Importin beta complex dissociation | Snurportin-1 (Homo sapiens) + GTP-binding nuclear protein Ran (Homo sapiens) + Importin … | Biochemical FRET Rango-importin beta, RanGTP-induced dissociation | Potency, µM (top dose mostly 46.1 µM), without a hit: at the top dose activity change, negative = inhibition | 340,000 tested, 0.071% active | AID 540253, 2011; calls by dose curve; note: potency is the fitted concentration of half-maximal effect; % of control where 0% means no effect; nearly all actives have a fitted effect of over 45% in size
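Rango (0.1 uM)–importin beta (0.25 uM) complex; RanGTP-RCC1 trigger; 45 min RT; CFP/YFP FRET read.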
Rango complex inh – qHTS Assay for Inhibitors of Rango (Ran-regulated importin-beta cargo) - Importin beta complex formation | 340,000 tested, 0.031% active | Potency, µM (top dose mostly 92.2 µM), without a hit: top-dose inhibition of complex formation | Rango CFP/YFP FRET sensor + importin beta, 45 min | Importin subunit beta-1 (Homo sapiens), Q14974 | AID 540263, 2011; calls by dose curve;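 note: potency is the fitted concentration of half-maximal effect; 0% = DMSO wells and 100% = buffer wells lacking importin beta; nearly all actives have a fitted effect of over 15% in size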
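FRET biosensor (snurportin 1 IBB flanked by EYFP and cerulean), 50 nM, with compound 5 min, then 0.125 microM importin beta in PBS, 1 mM DTT, 0.02% Tween-20, 0.1% BSA. CFP/YFP ratio read after 45 min at room temperature; pre-read flags interference.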
KAT2A inh – qHTS Assay for Inhibitors of GCN5L2 | GCN5L2 HAT assay, ThioGlo1 CoA-SH fluorescence | 390,000 tested, 0.21% active | Potency, µM (doses to about 58.9 µM), for inactives: at the highest dose activity change, negative = inhibition, usual class: inhibitors; note: potency is the fitted concentration of half-maximal effect; % is set by controls: 0 for no effect and ±100 for the full control effect
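ThioGlo1-coupled HAT assay: 20nM GCN5L2, 70uM acetyl-CoA, 75uM H3(1-25) peptide, pH 7.5. Fluorescence read at 340/540nm at start and after 20 min at room temperature.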
PLK1 PBD inh – qHTS for Inhibitors of PLK1-PDB (polo-like kinase 1 - polo-box domain): Primary Screen; Serine/threonine-protein kinase PLK1 (Homo sapiens), P53350; Plk1 PBD binding of FITC phosphopeptide, fluorescence polarization; Potency, µM, inactives show max response, negative = inhibition, hits mostly inhibitors; 360,000 tested, 2.8% active; note: potency is the fitted concentration of half-maximal effect; series mostly up to about 57 µM; % is set by controls: 0 for no effect and ±100 for the full control effect; nearly all actives have a fitted effect of over 65% in size
Target sequence (P53350 whole entry, looked up, the tested form may be a part): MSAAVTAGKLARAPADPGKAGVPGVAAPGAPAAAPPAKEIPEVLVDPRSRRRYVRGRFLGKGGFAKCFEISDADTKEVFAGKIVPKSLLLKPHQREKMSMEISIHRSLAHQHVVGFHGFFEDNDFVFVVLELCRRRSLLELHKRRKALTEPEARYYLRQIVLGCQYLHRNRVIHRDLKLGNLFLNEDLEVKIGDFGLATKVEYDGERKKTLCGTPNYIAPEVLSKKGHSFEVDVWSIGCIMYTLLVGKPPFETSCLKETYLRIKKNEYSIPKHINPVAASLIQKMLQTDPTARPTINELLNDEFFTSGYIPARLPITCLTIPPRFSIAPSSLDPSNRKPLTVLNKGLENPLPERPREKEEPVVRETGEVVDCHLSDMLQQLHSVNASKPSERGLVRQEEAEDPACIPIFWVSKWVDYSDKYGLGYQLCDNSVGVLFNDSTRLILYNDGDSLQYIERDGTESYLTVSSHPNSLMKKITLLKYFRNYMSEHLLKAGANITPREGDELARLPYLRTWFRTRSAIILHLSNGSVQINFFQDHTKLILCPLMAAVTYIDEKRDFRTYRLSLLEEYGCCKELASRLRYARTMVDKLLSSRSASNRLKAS
An asterisk follows results filed as active; u = inconclusive; x = not tested or not shown. A selection: hits, their analogues and other compounds. The true share with any hit is near 3.6%. Unless noted, calls come from the whole dose curve; as a rule, active = well fitted curve in the direction sought with a large enough effect; inconclusive = small, poorly fitted or top-dose-only effect, or another doubt; inactive = no such curve, though single readings can be large; an effect the other way counts as inactive or inconclusive.

SMILES	PI5P4Ka inh	VDR inhibitor	Rango release inh	Rango complex inh	KAT2A inh	PLK1 PBD inh
COC(=O)C(O)(c1c(C)[nH]n(-c2ccccc2)c1=O)C(F)(F)F (stereo not given)	1	u	8%	0%	-1%	24µM*
Cc1cccc(-n2c(O)c(C)c(=O)[nH]c2=S)c1	u	-26%	6%	0%	-7%	12µM*
CS(=O)c1ccc(-c2nc(-c3ccc(F)cc3)c(-c3ccncc3)[nH]2)cc1 (stereo not given)	x	u	x	x	-5%	x
C[C@@H]1O[C@@H](O[C@H]2CC[C@@H](O[C@H]3[C@H](O)C[C@H](c4ccc5c(c4O)C(=O)C4=C(C5=O)[C@@]5(O)C(=O)C[C@](C)(O[C@H]6CC[C@H](O[C@H]7C=CC(=O)[C@H](C)O7)[C@H](C)O6)C[C@@]5(O)C=C4)O[C@@H]3C)O[C@H]2C)C=CC1=O	x	2µM*	x	x	-42%	x
O=C1NC(=O)C(=Cc2cc([N+](=O)[O-])ccc2N2CCCCC2)C(=O)N1	2	-4%	0%	3%	-2%	-8%
C[C@H]1CC[C@@]2(C)[C@@H](CC[C@@H]3[C@@H]2CC[C@]2(C)[C@@H](O)CC[C@@H]32)C1	39	-14%	-7%	-1%	-21%	27µM*
CC[C@]12CCCN3CCC4(c5ccccc5NC4C(C(=O)O)C1)C32 (stereo not given in full)	x	-15%	x	x	x	x
O=C1NC(=S)N(c2ccc(F)cc2)C(=O)/C1=C/c1ccccc1O	-1	-30%	1%	3%	4%	-29%
CC(C)CN1CCCC2(CCN(C(=O)Oc3ccccc3)CC2)C1	x	-16%	x	x	-1%	x
c1csc(CN2CC[C@@]3(CCCNC3)C2)n1	x	u	x	x	-2%	x
CCOC(=O)Cn1cc(C(=O)c2ccccc2F)c2ccccc21	-9	u	1%	-3%	4%	21µM*
CCCCn1c(O)c(/C=C2\C=Nc3ccccc32)c(=O)[nH]c1=O	-27	53%	39%	8%	5%	-20%
COc1ccc2c(c1O)-c1cc(O)cc3c1[C@@H](C2)N(C)CC3	x	3%	x	x	-17%	x
Nc1c(Br)cc2c3c(cccc13)-c1ccccc1-2	16	28µM*	u	u	x	-21%
O=C(c1ccc(N2CCCCC2)c([N+](=O)[O-])c1)N1CCC2(CC1)OCCO2	-2	-19%	-4%	3%	3%	-5%
COc1cccc(N2C(=O)NC(=O)/C(=C/c3ccc4c(c3)Cc3ccccc3-4)C2=O)c1	u	u	16%	5%	-14%	3.4µM*
Cc1ccc(-n2c(-c3nn(C)c(C)c3Cl)n[nH]c2=S)cc1	10	4%	7%	0%	0%	30µM*
CC(=O)Oc1ccc2c3c1OC1[C@@H](OC(C)=O)C=C[C@H]4[C@H](C2)N(C)CC[C@]314 (stereo not given in full)	x	2%	x	x	-2%	x
Cc1cccc(OCCn2cccc2/C=C2/C(=O)NC(=O)N(Cc3ccco3)C2=O)c1	-57*	8%	u	u	u	1.9µM*
Cc1nn(C2CCOC(C)(C)C2)c2c1C(c1ccc(OC(C)C)cc1)SCC(=O)N2 (stereo not given)	x	79µM*	-2%	0%	-6%	-19%
Cc1cc(NC(=O)c2cccn(Cc3cccc([N+](=O)[O-])c3)c2=O)no1	x	10%	x	x	1%	x
COC(=O)c1nc(-c2ccc3c(n2)C(=O)C(N)=C(OC)C3=O)c(N)c(-c2ccc(OC)c(OC)c2O)c1C	-7	10µM*	-16%	u	-7%	-6%
Cc1cc(C)cc(OCCOc2cccc(C=C3C(=O)NC(=O)NC3=O)c2)c1	-51*	u	6%	-1%	-9%	6µM*
CCN(CC)c1ccc(/C=C2\C(=O)NC(=S)N(c3ccc(OC)cc3OC)C2=O)o1	7	8%	19%	u	x	121%
CCCCCCCCCCCCCCCCOC[C@@H](COP(=O)([O-])OCC[N+](C)(C)C)OC(C)=O	x	-6%	x	x	10%	x
SMILES	PI5P4Ka inh	VDR inhibitor	Rango release inh	Rango complex inh	KAT2A inh	PLK1 PBD inh
CCOC(=O)C(O)(c1ccc(NC(=S)NC(=O)c2ccc(Cl)cc2Cl)c(C)c1)C(F)(F)F (stereo not given)	16	17%	1%	-1%	2%	2%
Cc1cc(=O)oc2c3c(cc(OCC(=O)N4CCC[C@H]4C(=O)O)c12)OC(C)(C)CC3	1	-16%	-6%	1%	u	3%
C[C@@H]1C(=O)O[C@H]2CC34[C@H]5C[C@@H](C(C)(C)C)[C@]36[C@@H](OC(=O)[C@@H]6O)O[C@@]4(C(=O)O5)[C@]21O (stereo not given in full)	-2	5%	20%	-4%	-1%	-14%
Cc1cccc(N2C(=O)NC(=O)/C(=C/c3ccc(-c4ccc(C(=O)O)c(Cl)c4)o3)C2=O)c1	x	x	x	x	-15%	x
CC(C)CCCC1(C)C=Cc2c(O)c3c(c(CCC(C)C)c2O1)OC12C(CC4CC1C(C)(C)OC2(CCC(C)C(=O)O)C4O)C3=O (stereo not given)	x	-13%	x	x	u	x
COc1cc(C(c2c(C)[nH]n(-c3ccccc3)c2=O)c2c(C)[nH]n(-c3ccccc3)c2=O)cc(OC)c1OC	x	u	10%	2%	-9%	2.1µM*
CC(=O)OCC1=C(C(=O)O)N2C(=O)[C@@H](NC(=O)CCC[C@@H](N)C(=O)O)[C@H]2SC1	x	2%	x	x	8%	x
O=C1NC(=O)N(Cc2ccco2)C(=O)/C1=C\c1cccn1CCOc1ccc(Cl)cc1	-54*	-27%	-14%	u	24%	1.9µM*
CCOc1ccc(N2C(=O)NC(=O)/C(=C\c3ccc(N4CCOCC4)cc3C)C2=O)cc1	-4	u	0%	1%	-20%	6.7µM*
C[Se]C[C@H](N)C(=O)O	x	7%	x	x	-12%	x
CC(C)(C)c1cc([N+](=O)[O-])cc(C(C)(C)C)c1O	1	-29%	28%	-1%	3%	27µM*
O=C1/C(=C/c2cccnc2)N2CCC1CC2	-7	3%	-3%	0%	-1%	-3%
O=C1Nc2ccccc2C2(CCN(CCc3ccc(C(F)(F)F)cc3)CC2)O1	x	2%	x	x	32%	x
